Screening data: PubChem, several laboratories
Compounds with a hit are over-represented: about 0.95% of the library has one in this group of screens.
PrPC surface inh = inhibitors of human cell surface prion protein PrPC, primary screen, cell-based, TR-FRET; TR-FRET read-out; inhibition, % at 13.8 µM; 370,000 compounds, 0.43% hits; AID 720596, 2013; in the data active = inhibition above about 24%; note: 0% = median of the test wells and 100% = reference compound wells
Sa ugtP lethal = growth inhibition of ugtP-null S. aureus, primary screen, RN4220 ugtP deletion, OD600. growth inhibition, % (test concentration not listed). AID 1259309, 2017. 330,000 compounds, 0.54% hits. 16 h; in the data active = growth inhibition above about 68%;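 note: plate controls were untreated wells for no effect and antibiotic for full effect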
Sa RN4220 lethal = growth inhibition of S. aureus RN4220, primary screen, OD600 | 16 h | inhibition, % (concentration not given with the values) | 330,000 compounds, 0.33% hits | AID 1259311, 2017; in the data active = inhibition above about 85%;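 note: plate controls were untreated cells for no effect and reference antibiotic for full effect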
BJeLR lethal = MLPCN primary cell-based screen for lethality selective to Ras in HRASV12 cells. BJeLR (HRASV12) viability, CellTiter-Glo ATP luminescence, 48 h. inhibition, % (test concentration not listed). 300,000 compounds, 0.17% hits. AID 1554, 2009; in the data active = inhibition above about 50%
PrPC confirm = confirmation of inhibitors of cell surface human prion protein, confirmation, cell-based, TR-FRET; shares compounds with PrPC surface inh; cell surface PrPC level; inhibition, % at 13.8 µM; 1,500 compounds, 65% hits; AID 743200, 2013; in the data active = inhibition above about 25%
LD9 tox = cytotoxicity in LD9 cells, cytotoxicity control for cell surface PrPc inhibitor project, cell-based, luminescence, high throughput; luminescence viability; 1,500 compounds, 29% hits; inhibition, % at 13.8 µM; shares compounds with PrPC surface inh; in the data active = inhibition above about 9.5%
The depositor's hits bear a star.

What do the screens show for `Cn1cnnc1SCC(=O)c1c(N)n(Cc2ccccc2)c(=O)n(C)c1=O`?
PrPC surface inh: 36*; Sa ugtP lethal: 3; Sa RN4220 lethal: 1; BJeLR lethal: 3; PrPC confirm: 19; LD9 tox: -7

What do the screens show for `CC#CC[N+](C)(C)CCCCCCCCCCCC`?
PrPC surface inh: 25*; Sa ugtP lethal: 100*; Sa RN4220 lethal: 100*; BJeLR lethal: 17; PrPC confirm: 28*; LD9 tox: 16*

How did C#CC[N+](C)(C)CCCCCCCC do in these assays?
PrPC surface inh: -9; Sa ugtP lethal: 15; Sa RN4220 lethal: 7; BJeLR lethal: 18

Results for O=c1c2[nH]c3ccc(Cl)cc3c2ncn1CCN1CCCCC1 ?
PrPC surface inh: -6; Sa ugtP lethal: -4; Sa RN4220 lethal: -16; BJeLR lethal: 3

How did Cc1cc(NCCCn2ccnc2)n2nc(C)c(-c3ccc(Cl)cc3)c2n1 do in these assays?
PrPC surface inh: 44*; Sa ugtP lethal: 4; Sa RN4220 lethal: -4; BJeLR lethal: -4; PrPC confirm: 2; LD9 tox: 9.7*
